In PubChem BioAssay (NCI):
Values joined by “and” are separate entries in the source; they are usually repeats but may differ in a detail not shown here. Equal values may be shown once. The panel holds about 83,000 compounds, 20% with a hit somewhere; the sample as a whole holds those more often.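 The endpoint reported here, percent growth, reads 100 for growth as untreated, 0 for no net growth and -100 for all cells dead.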 Unmarked numbers belong to inactive results. Active and inactive are the calls of the source. How the source made its calls: active means growth percent below 10; inactive means the rest.

The molecules below were run on HL-60(TB) leukemia (assay: NCI-60 one-dose screen, 48 h (100 = growth as untreated, 0 = no growth, -100 = all killed)). Conditions: 10 µM unless noted.

SMILES | growth
O/N=C(\CSc1nnc(-c2c[nH]c3ccccc23)n1-c1ccccc1)c1ccc(Br)cc1 | -36.3% (active)
COc1ccc(C(=O)/C=C/c2ccc(Oc3nc(Nc4ccc(F)cc4)nc(N(C)C)n3)c(OC)c2)cc1 | 48.1%
CCCCCCCS(=O)(=O)N1CCCC(C(=O)Nc2nc3ccc(NC(=O)c4ccc(F)c(OC)c4F)cc3s2)C1 (stereo not given) | 66.7%
CCN(CC)c1ccc(/C=N/Nc2nc(-c3ccc(C)cc3)cs2)c(O)c1 | 70%
Oc1ccc(F)c(Nc2nc(SCCN3CCOCC3)nc3c2cnn3CC(Cl)c2ccc(Br)cc2)c1 (stereo not given) | 2.22% (active)
CCOc1ccc(/C=N/NC(=O)Cn2nc(Cc3ccc([N+](=O)[O-])cc3)c3onc(C)c3c2=O)cc1 | 81.5%
Nc1nc(Nc2ccc(Cl)cc2)nn1Cc1cccc(Br)c1 | 34.5%
O=C(CN1C(=O)/C(=C/c2ccccc2F)SC1=S)N1CCOCC1 | 82.5%
COc1cc2oc(-c3cccc(C(=O)Nc4cccc([N+](=O)[O-])c4)c3)cc(=O)c2c(OC)c1OC | 101%
CCC1(OC(=O)c2ccccc2SSCCOC(=O)CCCCC2SCC3NC(=O)NC32)C(=O)OCc2c1cc1n(c2=O)Cc2cc3ccccc3nc2-1 (stereo not given) | 76.7%
Fc1ccc(N2CC(Cn3c(C(F)(F)F)cc4c(Cl)ncnc43)C2)c(F)c1 | -40.3% (active)
Nc1cccc(-n2c(COc3ccc(I)cc3)nc3ccccc32)c1 | 118% and 98%
COc1c2c(cc3c1C(CCc1ccccc1)N(C)CC3)OCO2 (stereo not given) | -28.3% (active)
O=C(N/N=C/c1ccoc1)c1[nH]c2ccc(Br)cc2c1-c1ccccc1 | -27.3% (active)
CN1CCN(c2ccc3c4c(cccc24)C(=O)N(c2cccc(-c4nn(-c5ccccc5)cc4-c4nc5ccccc5s4)c2)C3=O)CC1 | 102%
CCOC(=O)CNC(=O)CN(Cc1ccccc1)C(=O)[C@@]1(C)CCC[C@]2(C)[C@H]3CC4C(C(C)C)=C[C@]3(CC[C@H]21)[C@@H]1C(=O)CCC(=O)[C@H]41 | 2.73% (active)
c1n[nH]cc1-c1nc2ccc3[nH]ncc3c2c2c1CC1(CCOCC1)CC2 | 26.5%
O=C1Nc2ccc(F)cc2/C1=C/c1cccc(OCc2ccccn2)c1 | 7.92% (active)
COc1cc(/C=C/C(=O)c2cnn(-c3cc(=O)[nH]c4ccc(C)cc34)c2C)cc(OC)c1OC | -28.4% (active)
C=C1CCC2C3(C)COC(c4c(F)cccc4F)OC3CCC2(C)C1CC(O)C1=CCOC1=O (stereo not given) | 81.6%

SMILES | growth
N#Cc1c(NC(=O)c2ccc(C(F)(F)F)cc2C(F)(F)F)sc2c1CCC(=O)C2 | -24% (active)
N#Cc1c(-c2ccc(F)cc2)nc(SCc2ccc([N+](=O)[O-])cc2)nc1N1CCOCC1 | 82.7%
Cc1[nH]nc2ccc3nc(-c4cn[nH]c4C(F)(F)F)c4c(c3c12)CCCC4 | -0.0725% (active)
O=c1cc(-c2ccccc2)oc2cc(OCCCC[P+](c3ccccc3)(c3ccccc3)c3ccccc3)cc(O)c12 | -51.5% (active)
O=C(c1ccc(O)cc1)C1[C@H](c2ccccc2Br)[C@@H](c2ccccc2)NC12C(=O)Nc1ccc(Br)cc12 (stereo not given in full) | 33.6%
COc1sc(/C=N/NC(=O)c2[nH]c3ccc(Br)cc3c2-c2ccccc2)cc1Cl | -42.8% (active)
O=C(Nc1cccc(-n2cnc3cc(-c4ccc(O)cc4)ccc32)c1)C1CC1 | -16.7% (active)
C=C1CC[C@@H]2[C@]3(C)COC(c4cn[nH]c4-c4ccc(OC)cc4)O[C@@H]3CC[C@@]2(C)[C@@H]1C/C=C1/C(=O)OCC1O (stereo not given in full) | 1.59% (active)
CN(C)c1ccc(/C=C/C(=O)c2ccc(NC(=O)CN3C(=O)NC(C)(c4ccccc4)C3=O)cc2)cc1 (stereo not given) | 47.5%
CCCCC[C@@H]1C/C=C(\C)[C@@H](O)C(C)(C)C(=O)[C@@H](C)/C=C(\C)[C@@H]2C[C@H](O)C[C@](O)(CC(=O)O1)O2 | 11.8%
O=C(Nc1ccc(Cl)c([N+](=O)[O-])c1)Nc1ccc(Cl)c([N+](=O)[O-])c1 | 2.93% (active)
CC1(c2cc3cc(Cl)ccc3oc2=O)NC(=O)c2c(/C=C/C(=O)OC3CC4CCC3(C)C4(C)C)cccc2N1 (stereo not given) | 29%
C=CCSc1nnc(-c2ccc(-c3nc4ccc(Cl)cc4[nH]3)cc2)o1 | 29.8%
CCOC(=O)/C(F)=C/C1CC1C1CCN(C(=O)OC(C)(C)C)CC1 (stereo not given) | 102%
O=C1CCC(N2Cc3cc(CC(=O)Nc4ccc(N5CCCCC5)cc4)ccc3C2=O)C(=O)N1 (stereo not given) | -0.226% (active)
CCOC(=O)c1ccc(Nc2nc(NN)nc(-c3ccc(OC)cc3)c2C#N)cc1 | 103%
O=c1oc2ccccc2cc1-c1csc(N=Nc2c(O)[nH]c3ccc(Br)cc23)n1 | 99%
COc1c(F)ccc(C(=O)Nc2ccc3nc(NC(=O)C4CCCN(S(=O)(=O)C5CC5)C4)sc3c2)c1F (stereo not given) | 32.4%
O=C(COc1ccc(NC(=O)Nc2ccc(Cl)c(Cl)c2)cc1)N=Nc1c(O)[nH]c2ccc(Br)cc12 | -27.2% (active)
CC1[C@H]2[C@H](C[C@H]3[C@@H]4CC=C5c6sc(Nc7ccccc7F)nc6CC[C@]5(C)[C@H]4CC[C@@]32C)O[C@]12CC[C@@H](C)CO2 (stereo not given in full) | -41.9% (active)
